These results are taken from PubChem BioAssay (EPA / NIEHS).

As a reminder, the AC50 is the concentration giving half of the maximal activity seen.

Assay [1] can be described thus: STM_H9_NormalizedViability: Cytotoxicity Assessment at 120 hours in the Stemina devTOX quickPredict H9 human embryonic stem cell (hESC)-based Assay (AID 2283784). An outline of the steps: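 CellTiter-Fluor RFU, background-subtracted, expressed relative to 0.1% DMSO neutral control by plate. Pluripotent H9 cells; treatment with daily re-dosing. Plates carried 1uM methotrexate (positive) and 5 nM methotrexate (negative) references.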

The subject of assay [2] is turtle Androgen Receptor (AR), gene 101947425. As to the kind of experiment: ATG_trAR_XSP1: Attagene TRANS-FACTORIAL Multi-Species (XSP1) HepG2 Assay for turtle Androgen Receptor (AR) (AID 2283786). An outline of the steps:
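Partial androgen stimulation is provided by 3 nM 6-alpha-fluorotestosterone in a multi-species trans-factorial panel expressing a turtle AR–GAL4 fusion in HepG2. After 24 h, reporter mRNA is measured by RT-PCR and capillary electrophoresis and fitted upward against DMSO.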

The target of assay [3] is Estrogen receptor beta (Homo sapiens) (UniProt Q92731). As to the kind of experiment: ATG_hERb_XSP1: Attagene TRANS-FACTORIAL Multi-Species (XSP1) HepG2 Assay for human Estrogen Receptor (ESR2) (AID 2283788). An outline of the steps: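 Multiplexed trans-activation in transfected HepG2: ERβ-Gal4 reporter transcripts after 24 h treatment, detected by RT-PCR plus capillary electrophoresis.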

For assay [4], the target named is GAL4 Transcription Factor (Internal Marker), GAL4 (gene 855828) (UniProt P04386). Briefly: ATG_GAL4_XSP1: Attagene TRANS-FACTORIAL Multi-Species (XSP1) HepG2 Assay for GAL4 Transcription Factor (Internal Marker) (AID 2283789). An outline of the steps: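 This background-control endpoint measures GAL4-driven reporter mRNA via RT-PCR and capillary electrophoresis of labelled fragments. Transiently transfected HepG2 cells were treated 24 h, with 3 nM 6-alpha-fluorotestosterone included, and gain-of-signal was fitted against DMSO.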

Assay [5] in a line: ATG_M_06_XSP1: Attagene TRANS-FACTORIAL Multi-Species (XSP1) HepG2 Assay for M06 Transcription Factor (Internal Marker) (AID 2283790). An outline of the steps:
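This background-control readout tracks M06 reporter mRNA, measured by RT-PCR and capillary electrophoresis. HepG2 cells transiently carrying the GAL4-UAS reporter panel were dosed for 24 h with 3 nM 6-alpha-fluorotestosterone added for partial AR stimulation; increases were scored relative to DMSO.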

Assay [6] in a line: ATG_M_61_XSP1: Attagene TRANS-FACTORIAL Multi-Species (XSP1) HepG2 Assay for M61 Transcription Factor (Internal Marker) (AID 2283797). An outline of the steps:
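Background-control readout: reporter transcripts measured by RT-PCR and capillary electrophoresis 24 h after dosing transiently transfected HepG2 multi-reporter cells, with 3 nM 6-alpha-fluorotestosterone present. Fitted in the positive direction relative to DMSO.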

The target in assay [7] is mouse Peroxisome Proliferator-activated Receptor gamma (PPARg), Pparg (gene 19016) (UniProt P37238). As to the kind of experiment: ATG_mPPARg_XSP1: Attagene TRANS-FACTORIAL Multi-Species (XSP1) HepG2 Assay for mouse Peroxisome Proliferator-activated Receptor gamma (PPARg) (AID 2283802). An outline of the steps:
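Readout is reporter mRNA induction, measured by RT-PCR with 6-FAM labelling, HpaI digestion and capillary electrophoresis, 24 h post-dose relative to DMSO. Transient multi-reporter transfection of human HepG2 with mouse PPARg–GAL4 fusion; 3 nM 6-alpha-fluorotestosterone included.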

Assay [8] deals with Nuclear receptor subfamily 1 group I member 2 (Mus musculus) (UniProt O54915). As to the kind of experiment: ATG_mPXR_XSP1: Attagene TRANS-FACTORIAL Multi-Species (XSP1) HepG2 Assay for mouse Pregnane X Receptor (PXR) (AID 2283803). An outline of the steps: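 Transiently transfected HepG2 cells expressing a receptor-Gal4 chimera drive a GAL4-UAS reporter; 3 nM 6-alpha-fluorotestosterone included. Reporter mRNA read 24 h post-dose by RT-PCR and capillary electrophoresis; gain of signal relative to DMSO.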

The target of assay [9] is frog Thyroid hormone Receptor alpha (TRa), thra-a (gene 397942) (UniProt P15204). Briefly: ATG_frTRa_XSP1: Attagene TRANS-FACTORIAL Multi-Species (XSP1) HepG2 Assay for frog Thyroid hormone Receptor alpha (TRa) (AID 2283804). An outline of the steps:
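Reporter transcript induction, measured by RT-PCR with 6-FAM labelling and capillary electrophoresis, 24 hr after dosing transiently transfected HepG2 cells expressing a frog TRa-GAL4 fusion; medium contained 3 nM 6-alpha-fluorotestosterone; increase over DMSO scored.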

In assay [10] the target is human Thyroid hormone Receptor alpha (TRa), THRA (gene 7067) (UniProt P10827). Briefly: ATG_hTRa_XSP1: Attagene TRANS-FACTORIAL Multi-Species (XSP1) HepG2 Assay for human Thyroid hormone Receptor alpha (TRa) (AID 2283805). An outline of the steps:
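Reporter transcripts from the human TRa-Gal4 TRANS unit quantified by RT-PCR, fluorescent labeling and capillary electrophoresis after 24 hours of chemical exposure in transfected HepG2 cells; medium contains 3 nM 6-alpha-fluorotestosterone. Positive direction fit against DMSO.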

Assay [11] deals with turtle Thyroid Hormone Receptor, alpha (TRa), gene 101949057. As to the kind of experiment: ATG_trTRa_XSP1: Attagene TRANS-FACTORIAL Multi-Species (XSP1) HepG2 Assay for turtle Thyroid Hormone Receptor, alpha (TRa) (AID 2283806). An outline of the steps:
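After 24 h chemical exposure, reporter transcripts were measured by RT-PCR with fluorescent primer extension, HpaI digestion and capillary electrophoresis. Cells were transiently transfected HepG2 expressing exogenous NR-Gal4 chimeras; medium contained 3 nM 6-alpha-fluorotestosterone; fitted upward relative to DMSO.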

Assay [12] addresses zebrafish Thyroid Hormone Receptor alpha (TRa), thraa (gene 30670) (UniProt Q98867). Briefly: ATG_zfTRa_XSP1: Attagene TRANS-FACTORIAL Multi-Species (XSP1) HepG2 Assay for zebrafish Thyroid Hormone Receptor alpha (TRa) (AID 2283807). An outline of the steps:
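Reporter transcripts driven by a chimeric zebrafish TRa–Gal4 protein were measured by RT-PCR with fluorescent labelling and capillary electrophoresis. These came from transiently transfected HepG2 cells after 24 h chemical exposure, with 3 nM 6-alpha-fluorotestosterone added; baseline was DMSO.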

Assay [13] concerns the target human Thyroid hormone Receptor beta (TRb), THRB (gene 7068) (UniProt P10828). As to the kind of experiment: ATG_hTRb_XSP1: Attagene TRANS-FACTORIAL Multi-Species (XSP1) HepG2 Assay for human Thyroid hormone Receptor beta (TRb) (AID 2283808). An outline of the steps: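 Readout is reporter mRNA induction measured by RT-PCR, fluorescent labelling and capillary electrophoresis, fitted upward relative to DMSO. Transiently transfected human HepG2 cells expressing NR-Gal4 chimeras were dosed for 24 h, medium containing 3 nM 6-alpha-fluorotestosterone.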

Assay [14] has as its target zebrafish Thyroid Hormone Receptor beta (TRb), thrb (gene 30607) (UniProt Q9PVE4). Briefly: ATG_zfTRb_XSP1: Attagene TRANS-FACTORIAL Multi-Species (XSP1) HepG2 Assay for zebrafish Thyroid Hormone Receptor beta (TRb) (AID 2283809). An outline of the steps:
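HepG2 cells transiently transfected with multiplexed GAL4-UAS reporter units expressing chimeric zebrafish TRb–Gal4. Dosed 24 h with 3 nM 6-alpha-fluorotestosterone present; reporter mRNA measured by RT-PCR, HpaI digestion and capillary electrophoresis; gain of signal versus DMSO.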

The nature of assay [15]: ATG_XTT_Cytotoxicity_XSP1: Cytotoxicity Assessment in the Attagene TRANS-FACTORIAL Multi-Species (XSP1) HepG2 Assay (AID 2283810). An outline of the steps:
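XTT viability readout taken at 24 hours post-dosing in HepG2 liver cells co-treated with 3 nM 6-alpha-fluorotestosterone. Signal loss relative to DMSO controls reflects cytotoxicity.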

The nature of assay [16]: ATG_M_06_XSP2: Attagene TRANS-FACTORIAL Multi-Species (XSP2) HepG2 Assay for M06 Transcription Factor (Internal Marker) (AID 2283811).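 Further: hits are increases in signal above the DMSO baseline.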 An outline of the steps:
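Cells of the human liver line HepG2 carried transfected reporter transcription units and were treated for 24 h. Induced reporter transcripts were detected by fluorescence after RT-PCR and capillary electrophoresis, with activity fitted in the gain direction against DMSO.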

For assay [17], the system named is turtle Estrogen Receptor (ERa), gene 101933533. As to the kind of experiment: ATG_trERa_XSP2: Attagene TRANS-FACTORIAL Multi-Species (XSP2) HepG2 Assay for turtle Estrogen Receptor (ERa) (AID 2283812).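 Further: actives raise reporter signal above DMSO so AC50 reflects agonist activity.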 An outline of the steps:
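Readout is reporter mRNA quantified by RT-PCR with capillary electrophoresis after 24 h compound exposure, increase relative to DMSO. Uses transiently transfected human HepG2 liver cells carrying a chimeric turtle ERa-Gal4 receptor driving GAL4-UAS reporters.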

Assay [18] has as its target Estrogen receptor beta (Homo sapiens) (UniProt Q92731). As to the kind of experiment: ATG_hERb_XSP2: Attagene TRANS-FACTORIAL Multi-Species (XSP2) HepG2 Assay for human Estrogen Receptor (ERb) (AID 2283813).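 Further: actives raise reporter mRNA above DMSO so AC50 reflects agonist induction.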 An outline of the steps: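 Transient TRANS reporter system in HepG2: after 24 h of chemical, RNA is reverse-transcribed, reporter cDNA amplified, FAM-labelled and sized by capillary electrophoresis. Induction of the human ERb-Gal4 reporter is measured relative to DMSO.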

Assay [19] deals with GAL4 Transcription Factor (Internal Marker), GAL4 (gene 855828) (UniProt P04386). Briefly: ATG_GAL4_XSP2: Attagene TRANS-FACTORIAL Multi-Species (XSP2) HepG2 Assay for GAL4 Transcription Factor (Internal Marker) (AID 2283814).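 Further: GAL4 reporter mRNA background control in MRTU transfected cells not a receptor target.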 An outline of the steps:
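Background-control readout: gain-of-signal fitted against DMSO. After 24 h exposure of transfected HepG2 (MRTU, GAL4-UAS reporters; 3 nM 6-alpha-fluorotestosterone, 1.5 nM norgestrel present), transcripts quantified by RT-PCR and capillary electrophoresis fluorescence.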

Structures are written as SMILES. Several values for one entry are separate records, joined by “and”; a condition that tells them apart may be missing. Identical values can stand only once. Inconclusive results are not listed. Activity calls are given as the source filed them. How the source made its calls: active means hit-call score of the fitted dose curve at least 0.9, where 1 is the maximum; inconclusive means response in the unintended direction; inactive means score below 0.9.

Chain of GAL4 Transcription Factor (Internal Marker), GAL4 (gene 855828) (P04386 whole entry, looked up, the tested form may be a part): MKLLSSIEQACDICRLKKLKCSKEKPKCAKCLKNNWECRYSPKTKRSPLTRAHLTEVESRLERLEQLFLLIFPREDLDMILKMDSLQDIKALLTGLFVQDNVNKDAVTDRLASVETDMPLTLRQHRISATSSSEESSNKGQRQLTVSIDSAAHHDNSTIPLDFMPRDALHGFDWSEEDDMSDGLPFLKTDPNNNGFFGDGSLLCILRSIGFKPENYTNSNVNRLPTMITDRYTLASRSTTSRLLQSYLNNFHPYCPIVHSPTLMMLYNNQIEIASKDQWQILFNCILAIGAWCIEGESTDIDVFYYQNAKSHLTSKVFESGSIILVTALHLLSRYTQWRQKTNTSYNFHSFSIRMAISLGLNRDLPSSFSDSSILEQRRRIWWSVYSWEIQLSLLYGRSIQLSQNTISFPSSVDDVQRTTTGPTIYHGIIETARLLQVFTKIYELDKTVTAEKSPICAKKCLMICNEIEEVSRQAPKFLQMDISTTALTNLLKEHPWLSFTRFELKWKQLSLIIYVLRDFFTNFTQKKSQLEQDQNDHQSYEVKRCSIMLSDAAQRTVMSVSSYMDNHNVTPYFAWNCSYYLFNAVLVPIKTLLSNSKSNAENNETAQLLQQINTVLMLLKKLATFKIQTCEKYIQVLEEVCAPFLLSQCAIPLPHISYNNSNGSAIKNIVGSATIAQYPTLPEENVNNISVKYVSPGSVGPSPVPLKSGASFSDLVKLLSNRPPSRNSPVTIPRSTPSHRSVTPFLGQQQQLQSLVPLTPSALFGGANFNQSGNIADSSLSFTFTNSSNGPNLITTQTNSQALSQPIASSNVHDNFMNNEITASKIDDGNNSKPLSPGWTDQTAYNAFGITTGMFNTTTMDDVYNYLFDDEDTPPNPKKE
Chain of Estrogen receptor beta (Homo sapiens) (Q92731 whole entry, looked up, the tested form may be a part): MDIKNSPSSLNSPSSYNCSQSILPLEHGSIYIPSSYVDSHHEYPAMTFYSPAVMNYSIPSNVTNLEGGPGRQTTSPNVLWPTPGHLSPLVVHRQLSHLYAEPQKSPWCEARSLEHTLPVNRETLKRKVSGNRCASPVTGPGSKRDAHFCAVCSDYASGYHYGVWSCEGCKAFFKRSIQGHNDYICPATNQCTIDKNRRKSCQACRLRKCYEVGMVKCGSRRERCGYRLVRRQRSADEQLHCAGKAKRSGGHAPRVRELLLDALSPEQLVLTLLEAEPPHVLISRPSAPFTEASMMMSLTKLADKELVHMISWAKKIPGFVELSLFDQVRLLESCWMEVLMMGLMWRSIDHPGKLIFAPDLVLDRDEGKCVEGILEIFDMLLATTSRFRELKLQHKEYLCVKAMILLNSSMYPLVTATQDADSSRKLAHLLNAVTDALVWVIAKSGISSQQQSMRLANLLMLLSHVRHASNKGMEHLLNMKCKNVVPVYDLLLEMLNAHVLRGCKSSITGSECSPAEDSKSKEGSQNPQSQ
Chain of frog Thyroid hormone Receptor alpha (TRa), thra-a (gene 397942) (P15204 whole entry, looked up, the tested form may be a part): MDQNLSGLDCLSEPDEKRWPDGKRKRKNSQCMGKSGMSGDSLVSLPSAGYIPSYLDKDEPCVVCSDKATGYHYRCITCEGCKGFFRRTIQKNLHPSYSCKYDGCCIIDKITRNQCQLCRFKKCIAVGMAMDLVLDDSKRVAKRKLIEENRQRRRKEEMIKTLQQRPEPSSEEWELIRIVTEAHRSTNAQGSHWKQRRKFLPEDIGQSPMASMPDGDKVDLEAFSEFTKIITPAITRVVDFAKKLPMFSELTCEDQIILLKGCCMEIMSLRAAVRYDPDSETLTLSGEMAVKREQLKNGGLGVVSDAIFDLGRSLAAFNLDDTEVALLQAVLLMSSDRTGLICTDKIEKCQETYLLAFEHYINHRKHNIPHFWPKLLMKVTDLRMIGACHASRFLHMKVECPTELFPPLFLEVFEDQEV
Chain of Nuclear receptor subfamily 1 group I member 2 (Mus musculus) (O54915 whole entry, looked up, the tested form may be a part): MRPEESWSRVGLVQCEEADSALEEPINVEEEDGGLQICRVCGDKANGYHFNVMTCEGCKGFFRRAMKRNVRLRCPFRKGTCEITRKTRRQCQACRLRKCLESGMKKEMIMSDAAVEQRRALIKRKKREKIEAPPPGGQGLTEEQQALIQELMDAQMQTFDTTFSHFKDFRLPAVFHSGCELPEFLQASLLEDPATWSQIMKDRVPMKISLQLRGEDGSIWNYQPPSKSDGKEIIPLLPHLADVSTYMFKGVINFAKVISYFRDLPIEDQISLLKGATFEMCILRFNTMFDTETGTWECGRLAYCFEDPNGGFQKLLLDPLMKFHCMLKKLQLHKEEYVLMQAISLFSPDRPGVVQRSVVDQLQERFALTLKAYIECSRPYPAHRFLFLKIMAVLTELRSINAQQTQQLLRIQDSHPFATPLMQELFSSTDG
Chain of human Thyroid hormone Receptor alpha (TRa), THRA (gene 7067) (P10827 whole entry, looked up, the tested form may be a part): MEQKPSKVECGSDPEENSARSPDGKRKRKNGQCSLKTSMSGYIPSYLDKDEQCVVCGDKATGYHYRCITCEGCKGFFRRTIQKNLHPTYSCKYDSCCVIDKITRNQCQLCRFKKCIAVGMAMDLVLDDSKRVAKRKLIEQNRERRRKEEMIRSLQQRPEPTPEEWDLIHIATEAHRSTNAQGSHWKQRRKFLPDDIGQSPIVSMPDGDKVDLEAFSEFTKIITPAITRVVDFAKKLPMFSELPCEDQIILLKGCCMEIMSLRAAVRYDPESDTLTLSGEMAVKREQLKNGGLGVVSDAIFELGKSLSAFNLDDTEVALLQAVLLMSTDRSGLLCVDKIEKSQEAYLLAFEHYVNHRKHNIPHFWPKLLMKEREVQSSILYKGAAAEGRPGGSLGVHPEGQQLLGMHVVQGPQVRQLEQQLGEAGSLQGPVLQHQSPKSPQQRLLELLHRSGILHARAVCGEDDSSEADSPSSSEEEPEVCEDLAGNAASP
Chain of zebrafish Thyroid Hormone Receptor beta (TRb), thrb (gene 30607) (Q9PVE4 whole entry, looked up, the tested form may be a part): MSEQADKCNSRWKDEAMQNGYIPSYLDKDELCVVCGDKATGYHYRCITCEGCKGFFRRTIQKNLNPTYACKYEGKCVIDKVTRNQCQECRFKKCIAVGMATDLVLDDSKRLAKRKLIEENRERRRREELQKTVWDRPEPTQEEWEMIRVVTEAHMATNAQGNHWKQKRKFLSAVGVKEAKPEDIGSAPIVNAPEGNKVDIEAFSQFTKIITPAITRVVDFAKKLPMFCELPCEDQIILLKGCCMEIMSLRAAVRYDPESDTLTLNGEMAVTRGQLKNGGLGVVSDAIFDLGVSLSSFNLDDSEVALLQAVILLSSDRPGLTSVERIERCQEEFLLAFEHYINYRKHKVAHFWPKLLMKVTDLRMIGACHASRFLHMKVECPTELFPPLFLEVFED
Chain of mouse Peroxisome Proliferator-activated Receptor gamma (PPARg), Pparg (gene 19016) (P37238 whole entry, looked up, the tested form may be a part): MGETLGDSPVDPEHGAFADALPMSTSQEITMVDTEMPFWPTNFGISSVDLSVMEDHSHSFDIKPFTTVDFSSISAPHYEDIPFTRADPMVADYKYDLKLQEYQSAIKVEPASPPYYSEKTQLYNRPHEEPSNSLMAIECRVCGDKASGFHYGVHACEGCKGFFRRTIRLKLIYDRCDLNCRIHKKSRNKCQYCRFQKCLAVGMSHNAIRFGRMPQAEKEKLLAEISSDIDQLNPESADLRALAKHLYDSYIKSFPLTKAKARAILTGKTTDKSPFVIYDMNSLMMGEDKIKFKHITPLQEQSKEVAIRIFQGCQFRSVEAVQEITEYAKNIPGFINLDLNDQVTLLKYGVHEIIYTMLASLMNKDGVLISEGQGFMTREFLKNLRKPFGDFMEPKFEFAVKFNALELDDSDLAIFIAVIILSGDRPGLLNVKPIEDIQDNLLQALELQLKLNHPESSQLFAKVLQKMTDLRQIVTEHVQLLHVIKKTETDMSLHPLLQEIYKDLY
Chain of zebrafish Thyroid Hormone Receptor alpha (TRa), thraa (gene 30670) (Q98867 whole entry, looked up, the tested form may be a part): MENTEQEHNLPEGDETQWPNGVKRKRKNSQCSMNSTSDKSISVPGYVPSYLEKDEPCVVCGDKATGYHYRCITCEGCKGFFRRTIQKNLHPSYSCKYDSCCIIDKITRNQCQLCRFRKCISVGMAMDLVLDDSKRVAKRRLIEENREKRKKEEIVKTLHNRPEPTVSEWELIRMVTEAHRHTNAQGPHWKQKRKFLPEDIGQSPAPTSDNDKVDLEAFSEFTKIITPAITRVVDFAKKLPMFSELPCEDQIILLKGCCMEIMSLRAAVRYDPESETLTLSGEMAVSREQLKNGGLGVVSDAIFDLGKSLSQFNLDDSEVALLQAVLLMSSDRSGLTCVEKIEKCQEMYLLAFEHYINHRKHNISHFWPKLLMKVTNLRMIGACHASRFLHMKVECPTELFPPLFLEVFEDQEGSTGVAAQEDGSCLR
Chain of human Thyroid hormone Receptor beta (TRb), THRB (gene 7068) (P10828 whole entry, looked up, the tested form may be a part): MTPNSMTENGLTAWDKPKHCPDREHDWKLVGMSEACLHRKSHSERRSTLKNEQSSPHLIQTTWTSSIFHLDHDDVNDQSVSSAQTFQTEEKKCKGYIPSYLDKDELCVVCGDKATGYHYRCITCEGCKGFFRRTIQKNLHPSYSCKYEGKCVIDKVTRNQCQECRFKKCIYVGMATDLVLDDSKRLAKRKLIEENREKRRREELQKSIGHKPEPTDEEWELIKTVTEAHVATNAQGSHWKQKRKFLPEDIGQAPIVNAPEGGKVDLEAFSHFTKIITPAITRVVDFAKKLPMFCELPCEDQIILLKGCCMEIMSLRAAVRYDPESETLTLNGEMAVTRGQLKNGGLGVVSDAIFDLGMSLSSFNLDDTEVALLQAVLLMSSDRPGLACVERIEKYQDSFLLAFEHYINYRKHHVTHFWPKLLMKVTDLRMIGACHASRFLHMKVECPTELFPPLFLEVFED

Consider `CN(C)c1ccc(N=Nc2ccccc2C(=O)O)cc1`, for which, in assay [1], the AC50 is 68100 nM (active).

Regarding `Nc1ccc(N)c(Cl)c1`, the AC50 in [1] was 18700 nM (active).

`O=C(c1ccc(O)cc1)c1ccc(O)cc1O`: the AC50 in [2] is 2690 nM (active); in assay [3] it was 531 nM (active); in [17], 3.24 µM (active); in [18] it was 1.6 µM (active). Further, the outcome in assay [4], in [5], in assay [6], in assay [7], in assay [8] and in [9] was inactive. The molecule was called inactive in assay [10], in assay [11], in [12], in assay [13], in assay [14] and in assay [15]. The result in [16] and in assay [19] was inactive.

Regarding `COC(=O)c1c(C)cc(O)c(C)c1O`, the outcome in [16] and in [19] was inactive. Also, the AC50 in assay [17] was 8.55 µM (active) and 31.2 µM (active); in assay [18], 8.13 µM (active) and 12.3 µM (active).
